Growth data for nine compounds are collected here from PubChem BioAssay (NCI).

Assay in all cases: NCI-60 one-dose screen, 48 h (100 = growth as untreated, 0 = no growth, -100 = all killed)
One test concerns SR leukemia. The settings on record: 10 µM unless noted.
A further test deals with RPMI-8226 leukemia. The settings on record: 10 µM unless noted.
The subject of the next test is OVCAR-8 ovarian. Particulars: 10 µM unless noted.
Another test relates to SK-OV-3 ovarian. The settings on record: 10 µM unless noted.
The subject of another test is IGROV1 ovarian. The settings on record: 10 µM unless noted.
Another test deals with OVCAR-3 ovarian. Particulars: 10 µM unless noted.
The next test deals with HS 578T breast. Particulars: 10 µM unless noted.
In the next test the test system is NCI/ADR-RES ovarian. Particulars: 10 µM unless noted.
A further test concerns T-47D breast. Particulars: 10 µM unless noted.
For a further test, the system named is BT-549 breast. The settings on record: 10 µM unless noted.
For the next test, the system named is MDA-MB-435 melanoma. The settings on record: 10 µM unless noted.
The next test deals with SW-620 colon. The settings on record: 10 µM unless noted.
For the next test, the system named is MCF7 breast. Particulars: 10 µM unless noted.
The next test relates to HCT-116 colon. Particulars: 10 µM unless noted.
For the next test, the system named is HCC-2998 colon. Particulars: 10 µM unless noted.
A further test relates to KM12 colon. The settings on record: 10 µM unless noted.
In another test the test system is OVCAR-4 ovarian. The settings on record: 10 µM.
A further test deals with OVCAR-5 ovarian. Particulars: 10 µM unless noted.

The panel holds about 83,000 compounds, 20% with a hit somewhere; the sample as a whole holds those more often.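 Assay: single dose, 48 h. Readout: percent growth (0 = no net growth; negative = cell death). Active: <10.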 Values without a mark were called inactive. Calls of active or inactive are those of the source.

For `CSc1cccc([N+](=O)[O-])c1`, the growth in the test on SR leukemia is 107%; in the test on RPMI-8226 leukemia it was 96.8%; in the test with OVCAR-8 ovarian it was 107%; in the test on SK-OV-3 ovarian it was 97.8%; with IGROV1 ovarian, 101%; with OVCAR-3 ovarian, 110%. Further, the growth is 107% with HS 578T breast; 109% in the test on NCI/ADR-RES ovarian; 90.1% in the test with T-47D breast; 104% with BT-549 breast; 100% in the test on MDA-MB-435 melanoma; 108% in the test on SW-620 colon. For the same compound, the growth in the test with MCF7 breast is 108%; with HCT-116 colon, 100%; in the test on HCC-2998 colon it was 108%; in the test with KM12 colon, 113%.

With `Cc1cccc(/C=C2\N=C(c3ccccc3)N(c3ccc(S(N)(=O)=O)cc3)C2=O)c1`, the growth in the test on SR leukemia was 69.6%; with RPMI-8226 leukemia it was 99.3%; with OVCAR-4 ovarian, 77.1%; with SK-OV-3 ovarian, 98.8%; in the test on IGROV1 ovarian, 96.2%; with HS 578T breast, 76.1%. Moreover, the growth with NCI/ADR-RES ovarian is 88.7%; with T-47D breast it was 85.2%; in the test on MDA-MB-435 melanoma, 92.3%; in the test on SW-620 colon, 104%; in the test with MCF7 breast, 82.1%; with HCT-116 colon it was 83.9%. Moreover, the growth is 99.8% in the test with HCC-2998 colon and 98.1% with KM12 colon.

Regarding `COc1cc2c(c(OC)c1OC)-c1ccc(NNC(N)=S)c(=O)cc1[C@@H](NC(C)=O)CC2`, the growth in the test with SR leukemia is 13.2%; in the test with RPMI-8226 leukemia, -11.9% (active); in the test on OVCAR-5 ovarian it was 31.5%; in the test with OVCAR-4 ovarian, 23.1%; in the test with SK-OV-3 ovarian, 7.84% (active); in the test on OVCAR-3 ovarian, -56.8% (active). In addition, the growth in the test with HS 578T breast is 52.1%; in the test with NCI/ADR-RES ovarian it was 87.4%; with T-47D breast, 70.7%; in the test on MDA-MB-435 melanoma, -12.2% (active); in the test on SW-620 colon, 24.9%; with MCF7 breast, 10.1%. Moreover, the figures for the growth with HCC-2998 colon and with KM12 colon were 11.4% and -35.6% (active), respectively.

For `Cc1ccc(C2=C/C(=C/c3ccc(Br)cc3)C(=O)N2CCc2ccc(S(N)(=O)=O)cc2)cc1`, the growth is 87.2% in the test on SR leukemia; 96.1% in the test on RPMI-8226 leukemia; 97.2% with OVCAR-5 ovarian; 91.5% with OVCAR-4 ovarian; 85.5% in the test on IGROV1 ovarian; 93.4% in the test on HS 578T breast. Also, the growth with NCI/ADR-RES ovarian is 89.1%; with T-47D breast it was 75.9%; with MDA-MB-435 melanoma, 101%; in the test with SW-620 colon it was 103%; in the test with MCF7 breast, 88.5%; in the test with HCC-2998 colon it was 105%. The growth in the test on KM12 colon is 100%.

`COc1cc(Cl)cc(-c2nn(C(=O)NS(=O)(=O)c3ccccc3)cc2-c2ccncc2)c1`: the growth with SR leukemia was 87.6%; in the test with RPMI-8226 leukemia, 91.7%; with OVCAR-5 ovarian, 96.5%; with SK-OV-3 ovarian, 83.2%; with IGROV1 ovarian, 92.1%; with OVCAR-3 ovarian, 104%. The growth in the test on HS 578T breast is 79.2%; with NCI/ADR-RES ovarian it was 97.5%; in the test with T-47D breast, 92.5%; in the test on MDA-MB-435 melanoma, 91%; in the test on SW-620 colon, 114%; with MCF7 breast, 99.8%. In addition, the growth is 93.7% with HCT-116 colon and 102% in the test with KM12 colon.

With `O=C(CCN1CCCCC1)c1ccc2ccccc2c1`, the growth in the test with SR leukemia was 103%; with RPMI-8226 leukemia, 77.5%; in the test on OVCAR-5 ovarian it was 117%; in the test with OVCAR-4 ovarian, 114%; with SK-OV-3 ovarian, 105%; in the test on IGROV1 ovarian, 104%. The growth with OVCAR-3 ovarian was 98.6%; in the test on HS 578T breast it was 104%; in the test with NCI/ADR-RES ovarian it was 109%; in the test on T-47D breast, 91%; with MDA-MB-435 melanoma, 110%; in the test on SW-620 colon it was 107%. For the same compound, the growth is 87.8% with MCF7 breast, 103% in the test with HCT-116 colon, 109% in the test with HCC-2998 colon and 102% in the test on KM12 colon.

In the case of `COc1ccc(-c2cc(-c3ccc(Cl)cc3)nc(SCCCCCCC(=O)NO)n2)cc1`, the growth is 4.61% (active) with SR leukemia; 26.5% with RPMI-8226 leukemia; 34.1% in the test on OVCAR-5 ovarian; 56.5% with OVCAR-4 ovarian; 20.1% in the test with SK-OV-3 ovarian; 11.1% in the test on IGROV1 ovarian. For the same compound, the growth in the test on OVCAR-3 ovarian was 39%; with HS 578T breast, 55.5%; in the test on NCI/ADR-RES ovarian it was 2.26% (active); in the test on T-47D breast it was -2.44% (active); in the test on MDA-MB-435 melanoma it was 39.2%; with SW-620 colon, 25.5%. Further, the growth in the test on MCF7 breast is 22.1%; in the test on HCT-116 colon it was 14.9%; with HCC-2998 colon, 59.8%; in the test with KM12 colon, 45.9%.

On to `Cc1ccc(N)c(O)c1`, for which the growth is 112% with SR leukemia; 61.9% in the test on RPMI-8226 leukemia; 108% in the test with OVCAR-5 ovarian; 84.2% in the test with OVCAR-4 ovarian; 112% in the test with SK-OV-3 ovarian; 87.7% with OVCAR-3 ovarian. Moreover, the growth in the test with HS 578T breast is 92.9%; in the test on NCI/ADR-RES ovarian it was 92.8%; with T-47D breast, 94.1%; with MDA-MB-435 melanoma, 102%; in the test on SW-620 colon, 92.2%; in the test with MCF7 breast it was 83.5%. Also, the growth is 85.2% in the test on HCT-116 colon, -4.78% (active) in the test with HCC-2998 colon and 99.5% in the test on KM12 colon.

Turning to `C[C@H]1[C@H](C)CC[C@]2(C(=O)O)CC[C@]3(C)C(=CC[C@@H]4[C@@]5(C)C/C(=C/c6ccco6)C(=O)C(C)(C)[C@@H]5CC[C@]43C)[C@H]12`, the growth is 31.2% [100 µM] in the test with SR leukemia; -19.3% [100 µM] (active) in the test on RPMI-8226 leukemia; -19% [100 µM] (active) in the test with OVCAR-8 ovarian; -17.3% [100 µM] (active) in the test on SK-OV-3 ovarian; -59.6% [100 µM] (active) in the test on IGROV1 ovarian; -74.5% [100 µM] (active) with OVCAR-3 ovarian. Also, the growth in the test with HS 578T breast is -13.9% [100 µM] (active); in the test on NCI/ADR-RES ovarian, -58.9% [100 µM] (active); in the test on T-47D breast it was -14.3% [100 µM] (active); with BT-549 breast, -62.5% [100 µM] (active); with MDA-MB-435 melanoma it was -85.1% [100 µM] (active); with SW-620 colon, -44.9% [100 µM] (active). Also, the growth in the test with MCF7 breast is -74.7% [100 µM] (active); with HCT-116 colon, -73% [100 µM] (active); in the test on HCC-2998 colon, -81.4% [100 µM] (active); in the test on KM12 colon, -73.5% [100 µM] (active).
